Data from the supplement of paper PMC10849652.
Of roughly 8,800 targets only a part is listed; those with a hit were picked by preference. About 0.5% of all pairs of compound and target were hits.

Columns and labels:
Experiment in all cases: log2 fold change, soluble protein after heating vs DMSO (PISA); higher = thermal stabilisation; K562 lysate, 10 uM; active = over 0.2 and 3.5 SD of the protein, either way, in both replicates (recomputed)
nilotinib = compound: Cc1cn(-c2cc(NC(=O)c3ccc(C)c(Nc4nccc(-c5cccnc5)n4)c3)cc(C(F)(F)F)c2)cn1 [nilotinib]
Outline: (§1)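 Thermal stability, expressed as log-two fold change relative to solvent controls, is given from duplicates. Crude K562 extract in PBS pH 7.4 with 1 mM MgCl2, at 1 mg/mL protein, was treated with 10 μM compound for 30 min and heated in aliquots for 3 min across 48°C-58°C. After pooling, adjustment to 0.5% NP-40 at 4°C and centrifugation at 21,000xg for 90 min, supernatant protein was measured by TMTpro 16plex LC-MS/MS with channel sums equalised.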

[1] = compound: Cc1nc(Nc2n[nH]c3c2CN(C(=O)N[C@H](CN(C)C)c2ccccc2)C3(C)C)c2sccc2n1
Outline: as §1

dasatinib = compound: Cc1nc(Nc2ncc(C(=O)Nc3c(C)cccc3Cl)s2)cc(N2CCN(CCO)CC2)n1 [dasatinib]
Outline: as §1

[2] = compound: Cc1ncc(-c2ccnc(Nc3ccc(S(C)(=O)=O)cc3)n2)n1C(C)C
Outline: as §1

[3] = compound: Cn1cc(-c2ccc3c(c2)CCN3C(=O)Cc2cccc(C(F)(F)F)c2)c2c(N)ncnc21
Outline: as §1

quisinostat = compound: Cn1cc(CNCC2CCN(c3ncc(C(=O)NO)cn3)CC2)c2ccccc21 [quisinostat]
Outline: as §1

tipifarnib = compound: Cn1cncc1[C@@](N)(c1ccc(Cl)cc1)c1ccc2c(c1)c(-c1cccc(Cl)c1)cc(=O)n2C [tipifarnib]
Outline: as §1

[4] = compound: NC(=O)Nc1cc(-c2cccc(F)c2)sc1C(=O)N[C@H]1CCCNC1
Outline: as §1

[5] = compound: NC(=O)c1cnc(N[C@@H]2CCCC[C@@H]2N)nc1Nc1cccc(-n2nccn2)c1
Outline: as §1

[6] = compound: NC1(c2ccc(-c3nc4ccn5c(=O)[nH]nc5c4cc3-c3ccccc3)cc2)CCC1
Outline: as §1

Measured: log2 fold change

NOSIP (UniProt Q9Y314)
Chain of UniProt Q9Y314 (Q9Y314 whole entry, looked up): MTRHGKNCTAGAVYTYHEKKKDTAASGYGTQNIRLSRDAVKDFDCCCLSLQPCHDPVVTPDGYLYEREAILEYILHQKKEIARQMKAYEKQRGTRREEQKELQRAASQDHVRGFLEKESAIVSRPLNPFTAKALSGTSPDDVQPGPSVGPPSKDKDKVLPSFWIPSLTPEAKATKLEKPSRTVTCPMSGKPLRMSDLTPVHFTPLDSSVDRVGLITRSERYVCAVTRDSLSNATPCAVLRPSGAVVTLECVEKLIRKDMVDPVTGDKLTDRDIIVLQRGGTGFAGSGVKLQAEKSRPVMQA
inactive: nilotinib 0.005 | [1] 0.009 | dasatinib -0.018 | [2] 0.027 | [3] -0.019 | quisinostat -0.151 | tipifarnib -0.021 | [4] 0.003 | [5] -0.015 | [6] 0.006

MYCBP2 (UniProt O75592)
inactive: nilotinib 0.028 | [1] -0.013 | dasatinib -0.038 | [2] -0.013 | [3] 0.015 | quisinostat -0.116 | tipifarnib -0.008 | [4] 0.019 | [5] 0.012 | [6] -0.013

NUDT4 isoform 2 (UniProt Q9NZJ9)
inactive: nilotinib -0.004 | [1] 0.012 | dasatinib 0.13 | [2] -0.002 | [3] 0.038 | quisinostat -0.012 | tipifarnib -0.044 | [4] 0.016 | [5] -0.042 | [6] 0.043

NCAPD3 (UniProt P42695)
inactive: nilotinib 0.005 | [1] -0.022 | dasatinib -0.041 | [2] 0.005 | [3] 0.005 | quisinostat -0.06 | tipifarnib 0.005 | [4] 0.078 | [5] -0.014 | [6] -0.028

NARS2 (UniProt Q96I59)
inactive: nilotinib 0.019 | [1] -0.027 | dasatinib -0.046 | [2] -0.014 | [3] 0.026 | quisinostat -0.023 | tipifarnib 0.007 | [4] 0.051 | [5] 0.037 | [6] -0.037

NQO1 (UniProt P15559)
inactive: nilotinib 0.051 | [1] -0.031 | dasatinib 0.244 | [2] 0.022 | [3] -0.104 | quisinostat 0.021 | tipifarnib 0.042 | [4] 0.042 | [5] -0.027 | [6] 0.056

PAIP2 (UniProt Q9BPZ3)
Chain of UniProt Q9BPZ3 (Q9BPZ3 whole entry, looked up): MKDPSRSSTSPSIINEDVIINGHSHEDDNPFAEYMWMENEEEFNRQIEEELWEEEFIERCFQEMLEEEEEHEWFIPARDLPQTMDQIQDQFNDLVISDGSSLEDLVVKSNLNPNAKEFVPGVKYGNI
inactive: nilotinib 0.136 | [1] 0.062 | dasatinib -0.047 | [2] -0.009 | [3] -0.049 | quisinostat 0.007 | tipifarnib -0.1 | [4] -0.087 | [5] -0.02 | [6] -0.018

NAT1 (UniProt P18440)
inactive: nilotinib -0.005 | [1] -0.017 | dasatinib -0.058 | [2] -0.04 | [3] 0.097 | quisinostat -0.1 | tipifarnib -0.006 | [4] 0.017 | [5] -0.018 | [6] -0.037

PARG (UniProt Q86W56)
Chain of UniProt Q86W56 (Q86W56 whole entry, looked up): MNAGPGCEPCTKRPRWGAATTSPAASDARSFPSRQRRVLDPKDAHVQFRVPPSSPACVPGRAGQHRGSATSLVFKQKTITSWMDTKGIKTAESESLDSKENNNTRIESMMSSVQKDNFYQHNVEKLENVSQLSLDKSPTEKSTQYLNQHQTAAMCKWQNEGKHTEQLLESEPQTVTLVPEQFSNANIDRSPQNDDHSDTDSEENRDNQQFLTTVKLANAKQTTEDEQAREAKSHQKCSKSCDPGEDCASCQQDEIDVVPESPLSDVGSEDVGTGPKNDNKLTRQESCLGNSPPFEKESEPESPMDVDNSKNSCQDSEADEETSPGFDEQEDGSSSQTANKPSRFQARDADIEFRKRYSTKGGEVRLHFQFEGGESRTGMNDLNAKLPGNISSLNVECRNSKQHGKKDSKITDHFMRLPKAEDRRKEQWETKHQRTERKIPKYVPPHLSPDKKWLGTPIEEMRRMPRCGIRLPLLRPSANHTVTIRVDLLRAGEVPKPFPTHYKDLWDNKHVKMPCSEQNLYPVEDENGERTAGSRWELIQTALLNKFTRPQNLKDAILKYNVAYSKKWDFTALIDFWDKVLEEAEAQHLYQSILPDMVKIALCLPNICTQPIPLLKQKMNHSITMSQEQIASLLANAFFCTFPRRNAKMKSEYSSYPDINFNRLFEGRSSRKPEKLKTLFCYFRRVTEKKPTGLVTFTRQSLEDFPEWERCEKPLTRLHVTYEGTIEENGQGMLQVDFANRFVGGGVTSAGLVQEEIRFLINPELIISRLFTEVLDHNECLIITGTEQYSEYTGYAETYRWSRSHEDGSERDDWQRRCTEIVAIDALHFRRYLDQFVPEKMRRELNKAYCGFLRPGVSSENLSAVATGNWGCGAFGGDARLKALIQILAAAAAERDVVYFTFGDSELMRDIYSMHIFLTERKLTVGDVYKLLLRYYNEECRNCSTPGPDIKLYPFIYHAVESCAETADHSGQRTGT
inactive: nilotinib 0.006 | [1] 0.017 | dasatinib -0.033 | [2] 0.007 | [3] -0.004 | quisinostat -0.081 | tipifarnib -0.007 | [4] 0.097 | [5] 0.006 | [6] 0.006

NUDT4 (UniProt Q9NZJ9)
inactive: nilotinib 0.115 | [1] -0.03 | dasatinib 0.038 | [2] -0.002 | [3] 0.006 | quisinostat 0.129 | tipifarnib 0.11 | [4] 0.018 | [5] -0.059 | [6] 0.022

PANK2 (UniProt Q9BZ23)
inactive: nilotinib -0.068 | [1] -0.111 | dasatinib 0.135 | [2] 0.001 | [3] -0.032 | quisinostat 0.045 | tipifarnib 0.126 | [4] -0.053 | [5] -0.005

OGT (UniProt O15294)
inactive: nilotinib 0.018 | [1] 0.01 | dasatinib -0.027 | [2] -0.002 | [3] 0.041 | quisinostat -0.067 | tipifarnib -0.012 | [4] 0.026 | [5] 0.009 | [6] -0.023

MSH3 (UniProt P20585)
inactive: nilotinib -0.007 | [1] 0.034 | dasatinib -0.03 | [2] 0.028 | [3] 0.014 | quisinostat -0.037 | tipifarnib -0.001 | [4] -0.003 | [5] 0.011 | [6] -0.035

MYCBP (UniProt Q99417)
inactive: nilotinib -0.034 | [1] 0.041 | dasatinib 0.019 | [2] 0.055 | [3] -0.011 | quisinostat -0.058 | tipifarnib -0.011 | [4] -0.038 | [5] -0.02 | [6] 0.029

NGLY1 (UniProt Q96IV0)
inactive: nilotinib -0.004 | [1] 0.02 | dasatinib -0.038 | [2] 0.008 | [3] 0.042 | quisinostat -0.104 | tipifarnib -0.016 | [4] 0.041 | [5] -0.005 | [6] -0.03

MRPL51 (UniProt Q4U2R6)
inactive: nilotinib -0.029 | [1] -0.006 | dasatinib -0.056 | [2] -0.054 | [3] -0.055 | tipifarnib -0.003 | [4] 0.055 | [5] -0.003 | [6] 0.024
active: quisinostat 0.27

MYO1D (UniProt O94832)
Chain of UniProt O94832 (O94832 whole entry, looked up): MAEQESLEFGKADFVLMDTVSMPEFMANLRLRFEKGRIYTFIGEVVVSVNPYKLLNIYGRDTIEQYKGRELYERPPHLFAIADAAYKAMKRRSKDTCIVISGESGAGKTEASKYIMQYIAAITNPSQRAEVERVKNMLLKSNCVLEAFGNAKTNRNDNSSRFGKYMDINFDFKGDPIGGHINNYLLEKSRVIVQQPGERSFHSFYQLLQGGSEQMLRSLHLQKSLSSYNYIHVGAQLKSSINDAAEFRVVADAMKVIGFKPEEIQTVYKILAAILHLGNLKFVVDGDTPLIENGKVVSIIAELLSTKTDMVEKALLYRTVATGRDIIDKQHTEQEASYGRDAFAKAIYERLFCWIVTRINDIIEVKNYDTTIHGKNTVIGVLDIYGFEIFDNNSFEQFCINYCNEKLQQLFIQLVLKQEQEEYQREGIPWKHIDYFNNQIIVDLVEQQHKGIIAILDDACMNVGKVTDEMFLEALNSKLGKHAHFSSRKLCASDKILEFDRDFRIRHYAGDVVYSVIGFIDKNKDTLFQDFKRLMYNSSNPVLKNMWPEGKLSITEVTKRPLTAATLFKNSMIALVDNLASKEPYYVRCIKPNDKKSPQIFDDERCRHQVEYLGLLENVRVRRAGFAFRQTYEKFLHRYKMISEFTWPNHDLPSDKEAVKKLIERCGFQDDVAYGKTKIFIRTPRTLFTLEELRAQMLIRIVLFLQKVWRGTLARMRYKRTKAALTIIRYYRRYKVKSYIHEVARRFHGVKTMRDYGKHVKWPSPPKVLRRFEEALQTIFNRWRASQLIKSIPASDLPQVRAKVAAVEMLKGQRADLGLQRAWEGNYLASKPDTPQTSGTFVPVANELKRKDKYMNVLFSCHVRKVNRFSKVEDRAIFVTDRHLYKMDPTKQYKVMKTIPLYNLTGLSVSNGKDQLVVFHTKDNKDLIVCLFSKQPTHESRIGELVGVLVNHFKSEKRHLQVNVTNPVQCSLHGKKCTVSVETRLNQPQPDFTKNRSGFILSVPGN
inactive: nilotinib 0.002 | [1] -0.01 | dasatinib -0.036 | [2] -0.006 | [3] 0.016 | quisinostat -0.031 | tipifarnib -0.004 | [4] 0.05 | [5] 0 | [6] -0.042

NCAPH2 (UniProt Q6IBW4)
inactive: nilotinib -0.029 | [1] 0 | dasatinib -0.011 | [2] -0.048 | [3] 0.066 | quisinostat 0.051 | tipifarnib -0.014 | [4] 0.058 | [5] 0.004 | [6] 0.025

MT-CYB (UniProt P00156)
inactive: nilotinib 0.063 | [1] -0.081 | dasatinib 0.16 | [2] 0.011 | [3] 0 | quisinostat -0.131 | tipifarnib -0.184 | [4] -0.003 | [5] -0.037 | [6] -0.06

NFIC (UniProt P08651)
Chain of UniProt P08651 (P08651 whole entry, looked up): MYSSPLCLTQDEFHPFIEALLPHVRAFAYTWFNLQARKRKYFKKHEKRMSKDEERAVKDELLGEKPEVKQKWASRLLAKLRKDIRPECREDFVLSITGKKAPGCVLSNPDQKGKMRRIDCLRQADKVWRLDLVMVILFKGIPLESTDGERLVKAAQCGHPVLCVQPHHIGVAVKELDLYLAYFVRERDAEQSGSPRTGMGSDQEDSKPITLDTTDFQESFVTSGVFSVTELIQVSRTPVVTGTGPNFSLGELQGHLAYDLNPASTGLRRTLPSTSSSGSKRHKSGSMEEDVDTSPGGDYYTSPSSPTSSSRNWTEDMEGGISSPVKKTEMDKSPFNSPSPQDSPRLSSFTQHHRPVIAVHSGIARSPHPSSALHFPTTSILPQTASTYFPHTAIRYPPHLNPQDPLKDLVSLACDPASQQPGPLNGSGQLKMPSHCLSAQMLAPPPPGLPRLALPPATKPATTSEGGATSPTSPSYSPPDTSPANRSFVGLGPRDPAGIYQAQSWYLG
inactive: nilotinib -0.058 | [1] -0.162 | dasatinib 0.014 | [2] -0.114 | [3] 0.022 | quisinostat -0.072 | tipifarnib 0.014 | [4] 0.029 | [5] 0.098 | [6] 0.016

NTMT1 (UniProt Q9BV86)
inactive: nilotinib -0.033 | [1] -0.026 | dasatinib -0.053 | [2] 0.002 | [3] 0.047 | quisinostat -0.051 | tipifarnib 0.012 | [4] 0.07 | [5] -0.049 | [6] -0.002

PAN2 isoform 2 (UniProt Q504Q3)
Chain of UniProt Q504Q3 (Q504Q3 whole entry, looked up): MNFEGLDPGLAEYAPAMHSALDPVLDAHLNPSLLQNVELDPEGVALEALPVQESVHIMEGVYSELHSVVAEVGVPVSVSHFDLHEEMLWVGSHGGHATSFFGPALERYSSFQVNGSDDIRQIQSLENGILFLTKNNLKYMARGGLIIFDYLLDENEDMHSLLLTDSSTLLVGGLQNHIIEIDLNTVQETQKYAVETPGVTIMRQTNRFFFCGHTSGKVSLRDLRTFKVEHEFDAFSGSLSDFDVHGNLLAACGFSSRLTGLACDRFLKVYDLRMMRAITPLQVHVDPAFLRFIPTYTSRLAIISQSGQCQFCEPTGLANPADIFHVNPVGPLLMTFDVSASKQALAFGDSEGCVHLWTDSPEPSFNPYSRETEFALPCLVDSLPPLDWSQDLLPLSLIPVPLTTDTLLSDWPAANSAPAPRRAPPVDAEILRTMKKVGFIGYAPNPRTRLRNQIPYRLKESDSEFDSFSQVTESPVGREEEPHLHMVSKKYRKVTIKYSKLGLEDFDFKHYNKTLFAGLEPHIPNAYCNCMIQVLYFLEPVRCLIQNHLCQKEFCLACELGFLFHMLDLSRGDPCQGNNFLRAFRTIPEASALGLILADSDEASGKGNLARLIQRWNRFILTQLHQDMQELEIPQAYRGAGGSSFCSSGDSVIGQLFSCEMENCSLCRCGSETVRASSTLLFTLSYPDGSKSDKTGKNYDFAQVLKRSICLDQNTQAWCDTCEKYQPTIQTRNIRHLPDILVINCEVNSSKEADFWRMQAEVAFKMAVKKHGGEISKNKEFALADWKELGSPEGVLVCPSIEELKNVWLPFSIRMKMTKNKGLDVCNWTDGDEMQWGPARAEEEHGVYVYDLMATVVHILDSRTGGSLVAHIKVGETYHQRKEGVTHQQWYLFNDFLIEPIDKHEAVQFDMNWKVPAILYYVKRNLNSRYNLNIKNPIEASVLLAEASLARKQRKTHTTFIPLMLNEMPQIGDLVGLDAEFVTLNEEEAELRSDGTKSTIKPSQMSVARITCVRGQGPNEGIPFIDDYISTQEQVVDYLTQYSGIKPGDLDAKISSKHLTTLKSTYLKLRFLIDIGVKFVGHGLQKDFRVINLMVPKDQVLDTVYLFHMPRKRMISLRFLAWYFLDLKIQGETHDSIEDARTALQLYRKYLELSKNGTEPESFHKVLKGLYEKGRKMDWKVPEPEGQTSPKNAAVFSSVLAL
inactive: nilotinib 0.072 | [1] 0.013 | dasatinib -0.012 | [2] 0.046 | [3] 0.079 | quisinostat -0.036 | tipifarnib -0.049 | [4] 0.056 | [5] 0.02 | [6] -0.028

PARP14 (UniProt Q460N5)
inactive: nilotinib 0.004 | [1] -0.022 | dasatinib -0.024 | [2] 0.068 | [3] 0.256 | quisinostat -0.025 | tipifarnib -0.068 | [4] 0.128 | [5] 0.051 | [6] -0.09

NAP1L5 (UniProt Q96NT1)
Chain of UniProt Q96NT1 (Q96NT1 whole entry, looked up): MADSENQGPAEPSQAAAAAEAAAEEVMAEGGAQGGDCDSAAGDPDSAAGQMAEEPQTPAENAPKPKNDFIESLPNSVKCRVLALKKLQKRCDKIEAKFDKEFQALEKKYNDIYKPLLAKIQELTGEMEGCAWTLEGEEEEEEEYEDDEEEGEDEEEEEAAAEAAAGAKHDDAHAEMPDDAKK
inactive: nilotinib -0.008 | [1] -0.053 | dasatinib 0.024 | [2] 0.045 | [3] 0.01 | quisinostat 0.068 | tipifarnib 0.054 | [4] -0.05 | [5] -0.049 | [6] 0.005

MYD88 isoform 6 (UniProt Q99836)
inactive: nilotinib -0.003 | [1] 0.001 | dasatinib -0.021 | [2] -0.027 | [3] 0.024 | quisinostat -0.033 | tipifarnib 0.004 | [4] 0 | [5] 0.03 | [6] 0.054

OGFR (UniProt Q9NZT2)
Chain of UniProt Q9NZT2 (Q9NZT2 whole entry, looked up): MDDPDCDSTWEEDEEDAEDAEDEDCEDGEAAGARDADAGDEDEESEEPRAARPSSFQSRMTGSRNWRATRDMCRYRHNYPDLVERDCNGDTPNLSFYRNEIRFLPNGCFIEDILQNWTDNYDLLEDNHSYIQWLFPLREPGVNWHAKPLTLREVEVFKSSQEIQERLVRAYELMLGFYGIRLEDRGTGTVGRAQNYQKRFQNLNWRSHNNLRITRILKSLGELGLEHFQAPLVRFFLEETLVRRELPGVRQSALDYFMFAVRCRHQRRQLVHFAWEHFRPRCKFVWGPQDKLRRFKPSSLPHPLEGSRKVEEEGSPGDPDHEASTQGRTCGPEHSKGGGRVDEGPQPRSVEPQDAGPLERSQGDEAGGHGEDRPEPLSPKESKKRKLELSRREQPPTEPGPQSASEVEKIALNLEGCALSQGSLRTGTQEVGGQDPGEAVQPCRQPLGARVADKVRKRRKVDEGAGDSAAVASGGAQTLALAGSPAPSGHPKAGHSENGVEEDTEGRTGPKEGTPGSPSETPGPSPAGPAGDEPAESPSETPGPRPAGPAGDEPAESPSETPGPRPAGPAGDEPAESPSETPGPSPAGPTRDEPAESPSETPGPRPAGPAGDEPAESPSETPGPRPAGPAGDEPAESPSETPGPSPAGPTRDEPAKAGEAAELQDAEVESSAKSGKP
inactive: nilotinib -0.016 | [1] 0.021 | dasatinib -0.022 | [2] -0.005 | [3] 0.042 | quisinostat -0.004 | tipifarnib 0.04 | [4] 0.02 | [5] -0.001 | [6] 0.028

NEK9 (UniProt Q8TD19)
inactive: nilotinib -0.024 | [1] 0.13 | dasatinib -0.002 | [2] 0.007 | [3] 0.001 | quisinostat -0.042 | tipifarnib -0.018 | [4] 0.033 | [5] 0.003 | [6] -0.026
